aSyn UTR act = Activators via SNCA 5'UTR binding, MLPCN. 300,000 tested, 7.1% active. activity score, % (tested at 7.5 µM), hits read low. AID 1814, 2009. alpha-synuclein 5'UTR reporter, activators screen; in the data active = activity score below about -60%
An asterisk follows results filed as active. These entries were drawn from the full list.

SMILES	aSyn UTR act
COc1cccc(NC(=S)Nc2cccc3ccccc23)c1	-69.6*
CCc1cc(C=C(Cl)Cl)oc(=O)c1C	-117.2*
COC(=O)c1c(C)[nH]c(C(=O)/C=C/c2ccccc2Cl)c1C	-301.8*
CC(=O)c1ccc(-n2c(CCC(=O)O)ccc2-c2cccs2)cc1	-98.7*
Cc1nc2sc(C(=O)OC(C)C)c(N)c2c(C)c1C	-189.9*
Cc1nc2cc(-c3cccs3)[nH]n2c(=O)c1C	-107.9*
CSC(=S)N/N=C/c1ccc(N(C)C)cc1	-96.1*
CSc1ncccc1C(=O)OCC(=O)c1cc(C)n(CC2CCCO2)c1C (stereo not given)	-69.4*
C=CC(C)(C)c1c(O)c(CC=C(C)C)c(O)c2c(=O)c3ccc(O)c(O)c3oc12	73.3
COc1ccc(/C=C2\SC(=S)N(Cc3cccnc3)C2=O)cc1C	-126.6*
CCCCOc1ccc(-n2nc(C)cc2C)nn1	-72.1*
CCn1c(C)cc(/C=C2/NC(=O)N(c3ccccc3)C2=O)c1C	-153.1*
CC(=O)c1c(C)[nH]c(C(=O)CSc2nnc3ccccn23)c1C	-84.7*
N=c1n(CCN2CCOCC2)c2ccccc2n1CC(=O)c1ccc(Cl)c(Cl)c1	-66.0*
COc1ccc(/C(C#N)=C/c2ccccn2)cc1	-172.0*
c1ccc(Nc2nc3ccccc3[nH]2)nc1	-168.9*
N#CC1=C(N)Oc2cc(N)ccc2C1C1CCCCC1 (stereo not given)	-89.3*
COc1cccc(C(=O)NNC(=O)c2ccccc2)c1	-112.7*
O=C(Nc1ccc2c(c1)OCO2)C1CCCCC1	-91.8*
CCOCC(=O)Nc1c(C(=O)Nc2ccc(OC)cc2OC)oc2ccccc12	-81.9*
Cc1ccc2nc(CCc3ccc(N)cc3)[nH]c2c1	-135.9*
Cc1ccc(C(=O)CSc2nnc(-c3ccco3)n2Cc2ccccc2)cc1	-96.8*
CN1CCN(CC(=O)Nc2nc(-c3c[nH]c4ccccc34)cs2)CC1	-62.5*
CNS(=O)(=O)c1cc2c3c(cccc3c1)C(=O)NC2=O	71.1
CCOC(=O)Nc1ccc(C(=O)/C=C/c2ccccc2)cc1	-68.7*
SMILES	aSyn UTR act
O=C(c1cc(COc2ccc3ncccc3c2)on1)N1CCC[C@H]1CO	-66.7*
Cc1ccc(-c2nn(-c3ccccc3)cc2C=O)o1	-87.7*
Cn1ncc2c(Nc3ccc4ccccc4c3)ncnc21	-164.1*
Cc1ccc(Nc2ncnc3sc(C)c(C)c23)cc1	-182.1*
O=C(Nc1ccccn1)Nc1cccs1	-76.8*
Cc1ccc2nc(-c3ccc(N4C(=O)CC(N5CCC(C(N)=O)CC5)C4=O)cc3)sc2c1 (stereo not given)	-72.3*
O=C(/C=C/c1ccc(F)cc1)NC(=S)NNC(=O)c1cnccn1	95.5
O=C(c1nc2ccccc2s1)N1CCSCC1	-91.6*
S=C(NCCc1ccccc1)Nc1ccc(Br)cc1	-126.4*
CN(C(=O)c1ccncc1)c1nnc(-c2ccccn2)s1	-65.7*
O=C(CN1CCCC1)Nc1ccc(-c2nc3cc(NC(=O)CN4CCCC4)ccc3o2)cc1	-118.5*
C/C(=N\NC(=O)c1ccco1)c1ccc(-c2ccccc2)cc1	-125.9*
CCCCOc1ccc(-c2cnc3ccccc3n2)cc1	101.3
CCC(=O)Nc1cccc(C(=O)/C=C/c2cc(Br)ccc2OC)c1	-125.2*
CSc1nnc(NC(=O)C23CC4CC(CC(C4)C2)C3)s1	-127.9*
O=c1c2ccccc2nc2c3ccccc3c(NCCN3CCOCC3)nn12	-344.7*
NC(=O)c1ccc(NC(=O)C#Cc2ccccc2)cc1	-111.9*
Cc1cccc(N=Nc2c(C)[nH]n(C(N)=S)c2=O)c1C	-199.4*
CC(C)C(=O)Nc1cccc(C(=O)Nc2nnc(C(C)C)s2)c1	-119.8*
O=C(Nc1ccc2c(c1)ncn2C1CCCCC1)c1ccco1	-116.7*
O=C(O)c1ccc(N/N=C/c2cn(Cc3ccc(F)cc3)c3ccccc23)cc1	-68.9*
Cn1ncc(Cl)c1C(=O)Nc1ccc2c(c1)CCC2	-138.1*
O=C(/C=C\c1ccco1)c1ccc(NC(=O)c2ccco2)cc1	-143.4*
Cc1noc(C(=O)Nc2ccc3c(c2)OCO3)c1Cl	-205.2*
COc1ccccc1/C=C/C(=O)c1ccc(NC(C)=O)cc1	-204.6*
SMILES	aSyn UTR act
COc1ccc(-c2coc3cc(O)ccc3c2=O)cc1OC	-65.6*
O=c1c(-c2ccc(F)cc2)coc2c3c(ccc12)OCCO3	-128.0*
CCc1ccc2[nH]c3nc(C)cc(C)c3c(=O)c2c1	-231.8*
CC(=O)N(/N=C1\Sc2ccccc2C1=O)c1cccc(C)c1	-127.2*
COc1cccc(/C=N/NC(=O)c2ccc(N3CCCC3=O)cc2)c1	-112.3*
Nc1nc(Nc2ccccc2)nc(N2CCCC2)c1[N+](=O)[O-]	-81.5*
O=C(Nc1ccc2c(c1)OCO2)Nc1ccccc1F	-135.9*
CCCCOc1ccc(NC(=O)C(=O)NCCCn2ccnc2)cc1	66.1
O=C(Oc1ccccc1N1C(=O)C2CCCCC2C1=O)c1ccccc1F (stereo not given)	-64.4*
Cc1ccc(O)c(C(=O)c2cnn(-c3ccccc3)c2)c1	-67.7*
CC(=O)c1ccc(NC(=O)c2ccc3nc(C)sc3c2)cc1	-193.4*
CCOC(=O)C1(Cc2ccccc2Cl)CCN(C(=O)CCn2ccnc2C)CC1	-80.6*
Oc1ccc(/C=N/Nc2ccc3ccccc3c2)c(O)c1	-134.5*
CN1CCN(c2nc(-c3cc4ccccc4o3)cs2)CC1	-142.2*
COc1ccc(OC)c(Cc2nnc(CCC(=O)N3CCCCCC3)o2)c1	-73.7*
O=C(c1ccc(Cl)cc1)C(CN1CCCCC1)c1ccccc1 (stereo not given)	-106.0*
CCOC(=O)c1ccc(NC(=O)c2ccccc2C)cc1	-156.4*
COc1ccccc1NC1=C(Cl)C(=O)N(C2CCCCC2)C1=O	-91.4*
O=C(N/N=C/C(Cl)=C/c1ccccc1)c1ccco1	-157.9*
Clc1ccc2nc(CSCc3ccccc3)cn2c1	-166.8*
CCN(CC)S(=O)(=O)c1cccc(-c2cn3cc(C)ccc3n2)c1	-77.6*
Cc1cc(=O)oc2cc(NC(=O)c3ccccc3OC(F)F)ccc12	-113.7*
O=C(NCC1OCCc2ccccc21)c1ccc(NC(=O)c2ccc(Cl)cc2)cc1 (stereo not given)	79.4
Cc1ccc(O)c(C2=Nc3ccccc3C2(C)C)c1	-156.8*
Cc1ccc(S(=O)(=O)N2CCCCC2CCNC(=O)C(=O)NCCc2ccco2)cc1 (stereo not given)	-101.8*
SMILES	aSyn UTR act
O=C(CNC(=O)c1ccco1)Nc1ccc(Cl)cc1	-69.6*
O=c1[nH]c(-c2ccccn2)nc2ccccc12	-96.3*
C=CCOC(=O)c1[nH]c2c(c1C)C(=O)CC(c1ccco1)C2 (stereo not given)	69.2
Cc1ccc(NC(=O)c2c(C)nc3ccccn23)cc1C	-152.1*
CCCCSc1nnc(-c2c[nH]c3ccccc23)n1C	-135.4*
COc1cc(/C=N/Nc2nc3ccccc3s2)cc([N+](=O)[O-])c1O	-100.3*
COc1ccc(C(=O)N2CCc3ccccc32)cc1	-88.8*
Cc1ccc(-c2csc(NC(=O)C[n+]3cc(-c4ccccc4)n4c3CCC4)n2)cc1	-116.7*
CCOC(=O)c1sc2nc3c(cc2c1N)C(=O)CC(C)(C)C3	-126.0*
O=C(Cc1ccccc1)Nc1ccc(-c2nnc(-c3ccco3)o2)cc1	-76.9*
O=C(/C=C/c1ccco1)Nc1ccccc1C(=O)O	-116.8*
Cc1ccccc1CSc1nnc(-c2ccncc2)o1	-85.7*
CCCCN=Cc1sc2ccc(OCC)cc2c1O	-72.5*
COc1ccc(/C=C/C(=O)c2cc(F)ccc2OC(=O)c2ccccc2)cc1OC	67.1
Cc1nc(S(=O)(=O)N2CCOCC2)c(C#N)c(C)c1Cl	-99.8*
O=C(NNC(=S)Nc1ccc(Br)cc1)c1ccccc1	-107.3*
